In one experiment the test system is THRa homodimer (NR concentration 90 nM). The experiment is described as follows: PBM binding z-score (relative to random genomic background probes); higher = stronger binding; sequences stand for … in GC…GCGATTGACAGCGTAGAATGAAGG
The essentials:
(§1)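 Binding z-scores were set against random background probes. The data came from custom Agilent 4×180K protein-binding microarrays carrying double-stranded probes with 34-nt variable regions, incubated 1 h with ligand-free nuclear receptor dimers. Partner-specific antibodies detected binding, and scanned fluorescence was regression-normalized.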
The sequence GCTCGGAGGACAAGGTCAGTGCTTTGTCCGTAGA yielded a PBM binding z-score of 1.49.
CCGTGTAGGTTATGGGGCATTCAGGCAACGGTGA displayed a PBM binding z-score of 0.635.
The same measure, in the same setting: under ATCTCTAGGTAAACGTTCAGTGAATCCCGAGGAT stands 0.162; under GGAACGAGGGCATAGTTGATAGCATCTGTCGACG, -0.185; under CCTACTGGTCCATTCAGAGGTCATTGATCATATG, 2.07.
The same measure, in the same setting: the same measure for TCTGGTTGGTCACGGAGGTCACACACGACGGGTA: 2.93.
The sequence CGCACTAGGTCAGAACAGGACAGTGAAGGATGAT displayed a PBM binding z-score of 0.508.
Sequence TCTTGTAGATCAGTAGAGGTTAAGAAAGTGCGCT displayed a PBM binding z-score of -0.288.
Sequence CAGCCTAGGTCAGGGCTAGTATAGGAGGAACGTT returned a PBM binding z-score of 0.321.
On the same count and under the same terms, under CAAACTAGGTCACAGAGCTCAAAGTCCGTGCGTA stands 1.11; under CGAACTAGGTCATCCAGGACAGTTAATACATTGA, 2.15; under CTCGAAAGGTCGGTTTAGGTGAGTATACGGATAA, 0.786.
The same measure, in the same setting: under CGTCCAAGGTCAATGCTAGGTCATTGAAAGCATT stands 3.74; under CCGACTGGGGCAGAAAGGTTCCCATACCATCCGG, -0.737; under CCTACTGGGCCAAAAGGGTCATTGATGCCGATAA, -0.01.
For the sequence TCGAGTAGGTTAGGGGCACTCAGAATGGCGTCGA, the PBM binding z-score turned out to be 0.0941.
In turn, TCTGCTAGGCCAGTTGGTCAGCTAACGAGCTGCC gave a PBM binding z-score of -1.4.
On the same count and under the same terms, under ATCTCTAGGTTAGACTCAGTTCAGTGAAGAACGC stands 1.21; under GCTTGTAGATCAAGGTTAAGAATGACTAAGCTAA, -0.00442.
Still for that read-out and setting: under CGTCATAGTTCAACTAAGGTAACGTAAAGCACGC stands 1.9; under AGCCAAAGTTCATCTAGGTAACGTAAGATATGCT, 0.256; under TCTTGTAGAACAACAGGAGGTTAAGAAAGATCGA, -0.422.
The same measure, in the same setting: the same measure for TCTTGTAGATCAGCAGGGTAAGAAAGCTGGCCAA: -0.567; for ACAGACAGGTGAGTGCAGGTAACTCAGCTGGACG: -0.612; for GCTAGCAGGCCATTTGGGTCCCTCAATGACGGGC: -1.01.
In turn, TCGAGTAGGTTACCAATGGGGCATCCAGCTTTCT returned a PBM binding z-score of -0.638.
On the same count and under the same terms, under TCATATAGGTAAAGGTGAAATTCGAACGATATGA stands -0.553.
Still for that read-out and setting: the same measure for GCATATAGGTAATACAAGGTGAAAGTACGATTGT: 0.806; for TCTTGTAGATCAGCAGGTCAAGAAAGCTGGCCAA: 0.0646.
Same read-out and setting: under CCTTACGGGTCACTGACAGGTTATAGCATTTGGA stands 0.283; under ATCTCTAGGTAACAAGTTCAATGAAAGAGAGGAC, 1.19.
As to CGTCCAAGGTCAGCAGGTCAATGAAAGCGACGTG, the PBM binding z-score is 2.46.
Same read-out and setting: the same measure for CCTTACGGGTCAAGGTTATGGCACGGGTGGTACG: 0.804.
On the same count and under the same terms, under ACGATTAGTTGAGACGAGGGCAACCGATAGGTTG stands -0.196.
Consider CCGACTGTGGCAGAAAGGTTACCATACCATCCGG, for which the PBM binding z-score is -0.0743.
The same measure, in the same setting: under TCTATTAGTTGATGAGGGCAACCGAAACAGCGGA stands 0.938.
Same read-out and setting: under CCTACTGGGCCAAGGTCATTAATCAGTCAAAGCA stands 2.03; under CGAACTAGGTCATTGACAGGACAGTGATTAGTAA, 1.05.
On the same count and under the same terms, under TCAGACAGGTGAAGGTAGCTCAGGTACGCAGTCG stands 0.148.
On to AGTCAAAGTTCAGGACGAGGTGACGTAAAGCACG, for which the PBM binding z-score was determined as 1.83.

For a further experiment, the system named is VDR homodimer (NR concentration 270 nM). Described as above. The gist of the method:
as §1
GCTCGGAGGACAAGGTCAGTGCTTTGTCCGTAGA: the PBM binding z-score was determined as 0.406.
Same read-out and setting: under CCGTGTAGGTTATGGGGCATTCAGGCAACGGTGA stands 0.353; under ATCTCTAGGTAAACGTTCAGTGAATCCCGAGGAT, -0.489.
As for GGAACGAGGGCATAGTTGATAGCATCTGTCGACG, the PBM binding z-score was determined as 1.18.
The same measure, in the same setting: the same measure for CCTACTGGTCCATTCAGAGGTCATTGATCATATG: 4.16; for TCTGGTTGGTCACGGAGGTCACACACGACGGGTA: 3.66; for CGCACTAGGTCAGAACAGGACAGTGAAGGATGAT: -0.275.
Turning to TCTTGTAGATCAGTAGAGGTTAAGAAAGTGCGCT, the PBM binding z-score was determined as 0.245.
Sequence CAGCCTAGGTCAGGGCTAGTATAGGAGGAACGTT showed a PBM binding z-score of -0.179.
The same measure, in the same setting: the same measure for CAAACTAGGTCACAGAGCTCAAAGTCCGTGCGTA: 0.62.
CGAACTAGGTCATCCAGGACAGTTAATACATTGA: the PBM binding z-score stood at 2.37.
Still for that read-out and setting: the same measure for CTCGAAAGGTCGGTTTAGGTGAGTATACGGATAA: 1.04; for CGTCCAAGGTCAATGCTAGGTCATTGAAAGCATT: 4.05; for CCGACTGGGGCAGAAAGGTTCCCATACCATCCGG: -0.826.
Same read-out and setting: the same measure for CCTACTGGGCCAAAAGGGTCATTGATGCCGATAA: 2.72; for TCGAGTAGGTTAGGGGCACTCAGAATGGCGTCGA: 0.0717; for TCTGCTAGGCCAGTTGGTCAGCTAACGAGCTGCC: -1.5.
Consider ATCTCTAGGTTAGACTCAGTTCAGTGAAGAACGC, for which the PBM binding z-score worked out at 2.48.
The sequence GCTTGTAGATCAAGGTTAAGAATGACTAAGCTAA gave a PBM binding z-score of -0.161.
Still for that read-out and setting: under CGTCATAGTTCAACTAAGGTAACGTAAAGCACGC stands 1.51; under AGCCAAAGTTCATCTAGGTAACGTAAGATATGCT, 5.28; under TCTTGTAGAACAACAGGAGGTTAAGAAAGATCGA, -0.182.
TCTTGTAGATCAGCAGGGTAAGAAAGCTGGCCAA registered a PBM binding z-score of -0.255.
Still for that read-out and setting: under ACAGACAGGTGAGTGCAGGTAACTCAGCTGGACG stands 0.269; under GCTAGCAGGCCATTTGGGTCCCTCAATGACGGGC, -0.499.
Still for that read-out and setting: under TCGAGTAGGTTACCAATGGGGCATCCAGCTTTCT stands -0.823.
Same read-out and setting: the same measure for TCATATAGGTAAAGGTGAAATTCGAACGATATGA: -0.144; for GCATATAGGTAATACAAGGTGAAAGTACGATTGT: 0.163; for TCTTGTAGATCAGCAGGTCAAGAAAGCTGGCCAA: 0.194.
As for CCTTACGGGTCACTGACAGGTTATAGCATTTGGA, the PBM binding z-score was determined as 1.03.
Turning to ATCTCTAGGTAACAAGTTCAATGAAAGAGAGGAC, the PBM binding z-score was found to be 3.97.
Sequence CGTCCAAGGTCAGCAGGTCAATGAAAGCGACGTG displayed a PBM binding z-score of 2.23.
On the same count and under the same terms, the same measure for CCTTACGGGTCAAGGTTATGGCACGGGTGGTACG: 1.45; for ACGATTAGTTGAGACGAGGGCAACCGATAGGTTG: 0.605.
Sequence CCGACTGTGGCAGAAAGGTTACCATACCATCCGG came in with a PBM binding z-score of -0.259.
As to TCTATTAGTTGATGAGGGCAACCGAAACAGCGGA, the PBM binding z-score stood at 1.35.
CCTACTGGGCCAAGGTCATTAATCAGTCAAAGCA showed a PBM binding z-score of 3.22.
Still for that read-out and setting: under CGAACTAGGTCATTGACAGGACAGTGATTAGTAA stands 1.52.
TCAGACAGGTGAAGGTAGCTCAGGTACGCAGTCG came in with a PBM binding z-score of -0.026.
Same read-out and setting: the same measure for AGTCAAAGTTCAGGACGAGGTGACGTAAAGCACG: 2.66.

For the origin of these results see the supplement of paper PMC6555819.
